Reference: PubChem BioAssay AID1347418 (Sanford-Burnham Center for Chemical Genomics, 2020)
The campaign covered roughly 1,300 compounds. About 750 (58%) were called active. The list shows a part of the results.

Each molecule was assayed against Sulfhydryl oxidase 1 (Homo sapiens) (UniProt O00391) (assay: inhibition of human sulfhydryl oxidase QSOX1 – biochemical, ROS-Glo H2O2 luminescence, HTS, primary screen (AID 1347418)). Details: recombinant QSOX1, ROS-Glo H2O2 luminescence, at 12.5 µM, hits give high values; active = any value above zero unless noted.
Chain of Sulfhydryl oxidase 1 (Homo sapiens) (O00391 whole entry, looked up): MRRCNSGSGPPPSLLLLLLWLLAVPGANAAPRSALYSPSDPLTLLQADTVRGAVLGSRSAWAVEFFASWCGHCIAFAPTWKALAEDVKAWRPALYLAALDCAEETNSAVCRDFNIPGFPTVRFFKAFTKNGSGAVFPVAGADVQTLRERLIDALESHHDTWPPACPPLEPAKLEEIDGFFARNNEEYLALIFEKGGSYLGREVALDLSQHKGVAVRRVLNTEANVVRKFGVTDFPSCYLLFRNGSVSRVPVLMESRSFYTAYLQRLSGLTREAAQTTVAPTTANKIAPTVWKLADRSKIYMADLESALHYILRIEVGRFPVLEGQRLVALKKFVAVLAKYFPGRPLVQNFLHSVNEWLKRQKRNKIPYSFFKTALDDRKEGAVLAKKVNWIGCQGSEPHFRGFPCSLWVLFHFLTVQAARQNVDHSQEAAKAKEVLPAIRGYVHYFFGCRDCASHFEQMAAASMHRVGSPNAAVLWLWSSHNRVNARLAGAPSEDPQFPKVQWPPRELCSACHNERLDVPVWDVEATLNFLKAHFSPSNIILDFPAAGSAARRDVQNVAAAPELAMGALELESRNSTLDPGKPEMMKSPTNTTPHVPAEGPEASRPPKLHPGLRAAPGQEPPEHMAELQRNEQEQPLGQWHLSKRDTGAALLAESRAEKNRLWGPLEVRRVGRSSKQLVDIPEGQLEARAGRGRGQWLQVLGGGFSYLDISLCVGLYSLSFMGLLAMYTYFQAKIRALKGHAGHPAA

Structure (SMILES) | inhibition
CO[C@H]1CC=C2CCN3CCC4=C(CC(=O)OC4)[C@]23C1 | 0.6% (active)
CCCCCCCCCCCCCC(=O)O[C@@H]1[C@@H](C)[C@@]2(O)[C@@H](C=C(CO)C[C@@]3(O)C(=O)C(C)=C[C@@H]23)C2C(C)(C)[C@@]21OC(C)=O (stereo partly drawn) | 1.1% (active)
c1ccc2c(N3CCNCC3)cccc2c1 | 2.2% (active)
OCc1cnc[nH]1 | -0.7% (inactive)
O=P1(N(CCCl)CCCl)NCCCO1 (stereo not drawn) | 4.8% (active)
C[C@H]1C2Cc3ccc(O)cc3C1(C)CCN2CC1CC1 (stereo partly drawn) | 4.5% [setting not given] (active)
C=CCN1CC[C@]23CCCCC2[C@H]1Cc1ccc(O)cc13 (stereo partly drawn) | 4.2% [setting not given] (active)
C/C=C(/C)C(=O)O[C@H]1C(C)=C2[C@H]([C@@H]1OC(=O)CCCCCCC)[C@@](C)(OC(C)=O)C[C@H](OC(=O)CCC)[C@@]1(O)[C@H]2OC(=O)[C@@]1(C)O | -0.7% (inactive)
COc1cc(CC(C)N)c(OC)cc1I (stereo not drawn) | 4.3% [setting not given] (active)
NC1CC1c1ccccc1 (stereo not drawn) | -0.7% (inactive)
C=CCN1CCc2cccc3c2[C@H]1Cc1ccc(O)c(O)c1-3 | 23.6% (active)
Cc1nccc2c1[nH]c1ccccc12 | -2% [setting not given] (inactive)
c1ccc(CCCN2CCN(CCOC(c3ccccc3)c3ccccc3)CC2)cc1 | 7% (active)
CCCN(CCC)[C@H]1CCc2c(F)ccc(O)c2C1 | -4.8% (inactive)
Ic1ccccc1CNC1C2CCN(CC2)C1C(c1ccccc1)c1ccccc1 (stereo not drawn) | -6.2% (inactive)
C=CCN1C[C@@H](C)N([C@H](c2ccc(C(=O)N(CC)CC)cc2)c2cccc(OC)c2)C[C@@H]1C | -4.2% (inactive)
CS(=N)(=O)CC[C@H](N)C(=O)O (stereo partly drawn) | 2% (active)
O=c1[nH]oc2c1CCNC2 | -7.3% (inactive)
COC(=O)N1CCN(C(=O)Cc2ccc(Cl)c(Cl)c2)C(CN2CCCC2)C1 (stereo not drawn) | -0.5% (inactive)
NCCc1c[nH]c2ccc(C(N)=O)cc12 | 0.5% (active)
NCC(CC(=O)O)c1ccc(Cl)cc1 (stereo not drawn) | 1.1% [setting not given] (active)
Cc1ncsc1CCCl | 4.8% (active)

Structure (SMILES) | inhibition
Clc1ccc(N2CC3CCC(C2)N3)nn1 | 1.8% (active)
N#CC(C#N)=Cc1ccc(O)c(O)c1 | 31.5% (active)
N#CC(=Cc1ccc(O)c(O)c1)C(N)=S | 26.9% (active)
CC(CCc1ccccc1)NC(C)C(O)c1ccc(O)cc1 (stereo not drawn) | 0.8% (active)
CC(N)[C@H](O)c1ccc(O)c(O)c1 (stereo partly drawn) | 10.4% [setting not given] (active)
CCCN1CCc2cc(O)cc3c2[C@H]1Cc1ccc(O)c(O)c1-3 | 29.9% (active)
CC(N)c1cccc(Cl)c1Cl (stereo not drawn) | 6.2% (active)
O=C(N[C@H]1CN2CCC1CC2)c1ccc(Cl)cc1 | 0.7% (active)
Clc1cnc(Oc2ccc(Oc3ncc(Cl)cc3Cl)cc2)c(Cl)c1 | -1.5% [setting not given] (inactive)
COC(=O)[C@@H](N)CCCN=C(N)N[N+](=O)[O-] | 2.4% (active)
O=C(O)CC[N+](=O)[O-] | -3.4% [setting not given] (inactive)
S=C(NC1CCCCC1)N1CCC(c2cnc[nH]2)CC1 | -1.7% (inactive)
NCCCP(=O)(O)O | 6.4% (active)
COc1cc(C(O)CN)ccc1O (stereo not drawn) | 4.4% (active)
c1ccc2sc(C3(N4CCCCC4)CCCCC3)cc2c1 | 0.2% (active)
NC(CCCCCP(=O)(O)O)C(=O)O (stereo not drawn) | -4.6% (inactive)
COc1ccc2c(c1OC)C(=O)O[C@H]2[C@@H]1c2cc3c(cc2CCN1C)OCO3 | -2.2% (inactive)
C[C@@H]1O[C@@H](O[C@H]2C[C@@H](O)[C@]3(CO)[C@H]4[C@H](O)C[C@]5(C)[C@@H](C6=CC(=O)OC6)CC[C@]5(O)[C@@H]4CC[C@]3(O)C2)[C@H](O)[C@H](O)[C@H]1O | 1.8% [setting not given] (active)
CC(C)N(CCC(C(N)=O)(c1ccccc1)c1ccccn1)C(C)C (stereo not drawn) | 6.1% [setting not given] (active)
CC(C)NC(C)Cc1ccc(I)cc1 (stereo not drawn) | 5.2% [setting not given] (active)
C[C@H](Cc1ccc2c(c1)OC(C(=O)O)(C(=O)O)O2)NC[C@H](O)c1cccc(Cl)c1 | -1.8% (inactive)
